Measured values from PubChem BioAssay (NCI).
This is part of a sample that, as a whole, favours compounds with a hit. Of some 79,000 tested, about 15% had one in any assay. Unmarked numbers belong to inactive results. Calls of active or inactive are those of the source. No stated cut-off is given here; in the data, active means growth inhibition above about 70%; inactive means the rest.

Assay: NCI Yeast Anticancer Drug Screen. Data for the rad50 strain (AID 155);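 further: 0% = growth of vehicle-only cultures of the same strain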
Conditions: S. cerevisiae rad50 strain growth inhibition, hits give high values
Procedure: Growth inhibition of yeast strains with defined genetic alterations is measured as a screen for potential anti-cancer activity. Selected strains with alterations in DNA damage repair or cell cycle control were exposed to compounds and growth inhibition was measured relative to vehicle treated controls. The strain used in this assay is rad50

[1] = at 5.0 µM (retest, dose inferred, filed as 0.5)
[2] = at 50.0 µM (retest, dose inferred, filed as 5.0)

SMILES	growth inhibition (at 1.2 µM) [%]	growth inhibition (at 3.7 µM) [%]	growth inhibition [1] [%]	growth inhibition (at 11.0 µM)	growth inhibition (at 33.0 µM)	growth inhibition [2]	growth inhibition (at 50.0 µM)	growth inhibition (at 100.0 µM)
COC(C(O)CO)C(O)C(O)C(=O)NNc1ccccc1 (stereo not given)	35	41	9	68%	79% (active)	71% (active)	96.1% (active)	96% (active)
CN(C)[C@@H]1C(=O)C(C(N)=O)=C(O)[C@@]2(O)C(=O)C3=C(O)c4c(O)cccc4C[C@H]3C[C@@H]12	-19	-25	7	9%	95% (active)	99% (active)	85.1% (active)	99% (active)
Cc1cc(C(C)(C)C)c(OCCCN2CCOCC2)c(C(C)(C)C)c1	-1	-6	5	5%	8%	50%	75.5% (active)	94% (active)
S=c1[nH]c2cc3ccccc3cc2[nH]1	-25	-25	5	-11%	3%	86% (active)	71.2% (active)	17%
N#CNC(N)=Nc1cc2ccccc2c2ccccc12	45	69	60	90% (active)	96% (active)	97% (active)	89.5% (active)	90% (active)
